Compound activity (PubChem BioAssay)
BoNT-F LC inh – BoNT F light chain protease inhibition | Multiplex microsphere protease cleavage assay, flow cytometry | inhibition, % at 10 µM | 360,000 tested, 0.22% active | AID 588497; in the data active = inhibition above about 35%, passing the limit was not always enough
GDH-TPI counter-1 – counter-screen for M. tuberculosis FBA inhibitors: GDH-TPI coupled enzymes | GDH-TPI coupled enzyme counterscreen, NADH absorbance | inhibition, % at 4.8 µM | 360,000 tested, 1.2% active; in the data active = inhibition above about 30%
Anthrax LF prot – blocks Bacillus anthracis lethal factor protease | AID 588501 | P15917 | 360,000 tested, 0.12% active | inhibition, % at 10 µM | multiplex microsphere protease cleavage assay, LF
Autofluor counter – flagged as autofluorescent in microsphere protease counterscreen; compound autofluorescence counterscreen, microsphere flow cytometry; active compounds read high; fluorescence intensity (test concentration not listed); 360,000 tested, 3.1% active; in the data active = fluorescence intensity above about 16000
Mtb FBA inh – inhibitors of M. tuberculosis fructose-bisphosphate aldolase; P9WQA3; purified M. tuberculosis FBA, fluorescence read-out; inhibition, % at 1 µM; 360,000 tested, 2.3% active; AID 588726; in the data active = inhibition above about 27%
Target sequence (P9WQA3 whole entry, looked up): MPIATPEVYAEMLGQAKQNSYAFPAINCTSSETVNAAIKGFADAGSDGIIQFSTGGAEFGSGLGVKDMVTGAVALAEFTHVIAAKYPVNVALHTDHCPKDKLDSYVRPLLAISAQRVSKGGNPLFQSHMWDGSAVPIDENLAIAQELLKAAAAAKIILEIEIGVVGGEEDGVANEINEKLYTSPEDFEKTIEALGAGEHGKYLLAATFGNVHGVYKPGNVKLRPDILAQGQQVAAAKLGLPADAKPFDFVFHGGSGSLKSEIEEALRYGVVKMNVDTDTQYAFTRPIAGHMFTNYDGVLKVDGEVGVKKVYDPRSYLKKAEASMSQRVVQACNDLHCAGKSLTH
BoNT-A LC inh2 – inhibitors of Botulinum neurotoxin A light chain protease | inhibition, % at 10 µM | AID 588499 | multiplex microsphere protease substrate cleavage, flow cytometry | 360,000 tested, 0.17% active
Mtb FBA confirm – Mtb FBA inhibition, confirmed. shares compounds with Mtb FBA inh. purified M. tuberculosis FBA, fluorescence read-out. inhibition, % at 1 µM. 5,600 tested, 78% active. AID 651616; in the data active = inhibition above about 27%
GDH-TPI counter-2 – inhibits GDH-TPI coupling enzymes, flagging Mtb FBA hits. shares compounds with Mtb FBA inh. 5,600 tested, 81% active. inhibition, % at 1 µM. GDH-TPI coupled enzyme counterscreen, fluorescence. AID 652141; in the data active = inhibition above about 10%
Each line names hits and unclear results; the compound was inactive in the other large screens (follow-up assays come after a bar, where shown); ! = not confirmed by another sample. This is a sample that favours compounds with a hit; in the whole collection about 6.7% have one here. Rule as the data show it, unless noted: active = inhibition above about 30%; inconclusive = no clear call, values can overlap the other calls; inactive = below that.

Nc1nc2ncc(CNc3ccc(C(=O)N[C@@H](CCC(=O)O)C(=O)O)cc3)nc2c(=O)[nH]1	Mtb FBA inh 44 | Mtb FBA confirm 113 | GDH-TPI counter-2 90
CCN(C(=O)COC(=O)c1oc2ccc(OC)cc2c1C)C1CCS(=O)(=O)C1 (stereo unspecified)	Mtb FBA inh 60.4 | Mtb FBA confirm 111.8 | GDH-TPI counter-2 120.6
Cc1nnsc1C(=O)NC1CCCc2c1cnn2-c1ccc(F)cc1F (stereo unspecified)	none
O=C(NCCc1ccccc1)c1ccc2[nH]c(=O)c(=O)[nH]c2c1	Mtb FBA inh 33 | Mtb FBA confirm 32 | GDH-TPI counter-2 19
CN(C)C(=O)/C(=C/c1cn(-c2ccccc2)nc1-c1cccc([N+](=O)[O-])c1)NC(=O)c1ccccc1	none
O=C(O)c1ccccc1NCN1C(=O)C2CC=C(Cl)CC2C1=O (stereo unspecified)	Autofluor counter 24033, Mtb FBA inh 40 | Mtb FBA confirm inactive | GDH-TPI counter-2 29
Cc1cc(C)n2cc(CSc3nnnn3C)nc2n1	Mtb FBA inh 27.9 (no result: BoNT-F LC inh, Anthrax LF prot, Autofluor counter, BoNT-A LC inh2) | Mtb FBA confirm active | GDH-TPI counter-2 187.4
Cc1ccc2nc(-c3ccc(O)cc3)c(Nc3ccc4c(c3)OCCO4)n2c1	Mtb FBA inh 36.3 | Mtb FBA confirm active | GDH-TPI counter-2 162.2
Cc1c(NC(=S)NC(=O)c2ccccc2Br)c(=O)n(-c2ccccc2)n1C	none
O=C(COc1ccc2ccc(=O)oc2c1)NC(Cc1ccc(Cl)cc1)C(=O)O (stereo unspecified)	none
CC1=C(C(N)=O)C(c2ccc(Br)cc2)n2nc(CCCO)nc2N1 (stereo unspecified)	none
O=C(N/N=C1/C(=O)c2cccc3cccc1c23)c1ccc(Cl)cc1	Mtb FBA inh 80.2 | Mtb FBA confirm 79.1 | GDH-TPI counter-2 62.5
CN1CCSc2ccc(C(=O)Nc3cc(F)ccc3F)cc21	none
CC(=O)N1c2ccc(S(=O)(=O)N3CCC(C(=O)N4CCN(c5cc(Cl)ccc5C)CC4)CC3)cc2CC1C (stereo unspecified)	none
O=C(Nc1ccc(N2CCCCC2)cc1)c1ccccc1	none
COc1ccc(C2Nc3ccccc3C(=O)N2NS(C)(=O)=O)c(OC)c1 (stereo unspecified)	Mtb FBA inh 27.7 | Mtb FBA confirm inactive | GDH-TPI counter-2 inactive
Cc1c(Cc2ccccc2)c(=O)oc2cc(OCC(=O)NCc3ccccn3)ccc12	Mtb FBA inh 78 | Mtb FBA confirm 88 | GDH-TPI counter-2 70
COc1cc(C(=O)NCC(=O)OC(C)C(=O)Nc2ncc(Cl)cc2Cl)cc(OC)c1OC (stereo unspecified)	Mtb FBA inh 48 | Mtb FBA confirm 69 | GDH-TPI counter-2 74
O=C(CN1C(=O)c2cccc3cccc(c23)C1=O)N1CCOCC1	Mtb FBA inh 29 | Mtb FBA confirm 46 | GDH-TPI counter-2 39
O=C(Cn1c(CO)nc2ccccc21)NC1CCCCCC1	none
CCCOc1ccc(C(=O)NNC(=S)NC(C)=O)cc1	none (no result: BoNT-F LC inh, Anthrax LF prot, Autofluor counter, BoNT-A LC inh2)
CNc1cc(-c2cc(OC)ccc2OC)ncn1	Mtb FBA inh 84 | Mtb FBA confirm inactive | GDH-TPI counter-2 inactive
COCCNc1nc(SCc2ccccc2)nc2sc3c(c12)CCC3	none
CCn1cc(CN2CCCC(CNS(=O)(=O)c3cccc4cccnc34)C2)cn1 (stereo unspecified)	none
Nc1nc2c(c3c1c(=O)oc1ccccc13)CCCCC2	Mtb FBA inh 38.1 | Mtb FBA confirm inactive | GDH-TPI counter-2 inactive
O=C1c2ccccc2S(=O)(=O)N1CCOc1ccccc1	none
O=S(=O)(Nc1ccc(-c2ccc(N3CCOCC3)nn2)cc1)c1ccc(Cl)c(Cl)c1	none
CN(CCCN1CCOCC1)C(=O)c1ccc2nc(Cc3cccc(Cl)c3)oc2c1	none (no result: BoNT-F LC inh, Anthrax LF prot, Autofluor counter, BoNT-A LC inh2)
O=C(CN1CCCCC1)NNC(=O)c1ccc([N+](=O)[O-])cc1	none
CCOc1ccc(NC(=O)CN(C)C(=O)c2ccccc2Cc2ccccc2)cc1OCC	none
Cc1ccccc1N1C(=O)NC(=O)/C(=C\c2ccc3c(c2)CCCN3Cc2ccccc2)C1=O	none
COc1ccccc1S(=O)(=O)Cc1ccc(C(=O)NCc2ccc3c(c2)OCO3)o1	none
c1ccc(Oc2ccc(-c3ccn[nH]3)cc2)cc1	BoNT-F LC inh inconclusive, BoNT-A LC inh2 inconclusive
COCCNC(=O)CCc1c(C)nc2c(c(C)nn2-c2ccc(C)c(C)c2)c1C	Mtb FBA inh 43 | Mtb FBA confirm 74 | GDH-TPI counter-2 56
Cc1cc(=O)n2cccc(O)c2n1	Mtb FBA inh 74.8 | Mtb FBA confirm active | GDH-TPI counter-2 active
Cc1nc2cccc(C(=O)Oc3ccc([N+](=O)[O-])cc3)c2o1	Mtb FBA inh 43 | Mtb FBA confirm 159 | GDH-TPI counter-2 146
COC(=O)c1cc2c(C)c(C)c3ccccn3c-2c1C(=O)OC	none
CC1CC(C)CN(C(=O)Cn2c(SCC(=O)N3CCc4ccccc4C3)nc3ccccc32)C1 (stereo unspecified)	Mtb FBA inh 48.1 | Mtb FBA confirm 68.7 | GDH-TPI counter-2 48.6
c1cc(-c2cc3nc(NCC4CC4)ccn3n2)ccc1OCCN1CCOCC1	Mtb FBA inh 36.9 | Mtb FBA confirm 68.8 | GDH-TPI counter-2 71.6
COc1cc2[nH]c3c(N4CCN(c5ccccn5)CC4)ncnc3c2cc1OC	Mtb FBA inh 29 | Mtb FBA confirm inactive | GDH-TPI counter-2 inactive
CCOCCCn1c(N)c(C(=O)Nc2sc3c(c2C(=O)OC)CCCC3)c2nc3ccccc3nc21	Mtb FBA inh 46 | Mtb FBA confirm 188 | GDH-TPI counter-2 153
C=CCOC(=O)COc1ccc2c(C)c(C)c(=O)oc2c1	BoNT-F LC inh inconclusive, Anthrax LF prot inconclusive, Autofluor counter inconclusive, Mtb FBA inh 68, BoNT-A LC inh2 inconclusive | Mtb FBA confirm inactive | GDH-TPI counter-2 28
O=[N+]([O-])c1ccc(N2CCOCC2)c(S(=O)(=O)N2CCOCC2)c1	none
CCOC(=O)C1CCN(Cc2ccc(F)cc2F)CC1	none
Cn1ccc2c(-c3cncc4ccccc34)cc3c(c21)C1CCC3O1 (stereo unspecified)	none (no result: GDH-TPI counter-1)
N#Cc1c(C(F)(F)F)cc(-c2ccccc2)nc1SCCN1CCOCC1	Mtb FBA inh 47 | Mtb FBA confirm inactive | GDH-TPI counter-2 inactive
COc1ccc2oc(C(=O)OCC(=O)N3CCCCC3)c(C)c2c1	Mtb FBA inh 37 (no result: BoNT-F LC inh, Anthrax LF prot, Autofluor counter, BoNT-A LC inh2) | Mtb FBA confirm 125 | GDH-TPI counter-2 113
CCc1cc(=O)oc2cc(O[C@@H]3O[C@H](CO)[C@@H](O)[C@H](O)[C@H]3O)c(Cl)cc12	none
COc1ccc2oc(=O)cc(C)c2c1	none
CCCc1cc(=O)oc2c(C)c(OCC(=O)N3CCC[C@@H]3C(=O)O)ccc12	Mtb FBA inh 43 | Mtb FBA confirm 55 | GDH-TPI counter-2 45
O=[N+]([O-])c1cc([N+](=O)[O-])c(Oc2c(F)cc(F)cc2F)cc1NN1CCCCC1	none
Cc1cc(=O)oc2c(C)c(OCC(=O)N3CCN(Cc4ccccc4)CC3)ccc12	Mtb FBA inh 27.1 | Mtb FBA confirm 146.9 | GDH-TPI counter-2 99.7
CNc1ccc(-c2cc(OC)ccc2OC)cn1	Mtb FBA inh 98 | Mtb FBA confirm active | GDH-TPI counter-2 155
